SMILES strings stand for the structures. Among all 370,000 compounds or so, about 760 (0.21%) were called active.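 The calls were made as follows: active = inhibition above a per-campaign cutoff: mean of compounds within control limits plus 3 SD (cut at about 15% in these data); inactive = the rest.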 What follows is part of a selection rich in actives, with near analogues and random picks from the rest.

The values that follow come from PubChem BioAssay AID720509 (The Scripps Research Institute Molecular Screening Center, 2013).

Chain of Fibrinogen beta chain (Homo sapiens) (P02675 whole entry, looked up): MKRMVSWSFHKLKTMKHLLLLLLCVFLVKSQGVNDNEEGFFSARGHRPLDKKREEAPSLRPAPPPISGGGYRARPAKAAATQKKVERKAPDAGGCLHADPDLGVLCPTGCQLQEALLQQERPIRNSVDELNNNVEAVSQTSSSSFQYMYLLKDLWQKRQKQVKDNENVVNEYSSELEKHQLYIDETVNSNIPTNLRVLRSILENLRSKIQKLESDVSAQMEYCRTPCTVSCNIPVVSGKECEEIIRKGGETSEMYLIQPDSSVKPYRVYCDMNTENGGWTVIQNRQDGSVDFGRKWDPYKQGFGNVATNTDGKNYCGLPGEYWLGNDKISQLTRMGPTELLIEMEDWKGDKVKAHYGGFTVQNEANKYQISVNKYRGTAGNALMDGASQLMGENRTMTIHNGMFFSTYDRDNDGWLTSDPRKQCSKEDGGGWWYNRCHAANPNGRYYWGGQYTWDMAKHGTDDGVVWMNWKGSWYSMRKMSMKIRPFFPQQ

The assay addresses Fibrinogen beta chain (Homo sapiens) (UniProt P02675). Put plainly: small molecules displacing Tn6 from DD(E) complex – biochemical, fluorescence polarization, human fibrin, Tn6 probe, primary screen (AID 720509).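 Also: 0% = median of all compound wells on the plate and 100% = blocking peptide control.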 To be noted: Fibrin DD(E) TRITC-Tn6 fluorescence polarization displacement; at 8.3 µM; hits give high values. For orientation: Polarisation of emitted light reports the rotation of a fluorescent probe.
As for `Cc1c(C(=O)NCCCc2ccccc2)cccc1[N+](=O)[O-]`, the inhibition was 7.53% (inactive).
The figure for `CN1CCN(S(=O)(=O)c2ccc(Nc3ccc(F)cc3)nc2)CC1` is -3.71% (inactive).
The figure for `Cc1cc(=O)oc(C)c1C(=O)NCCN(C)Cc1ccccc1` is -1.95% (inactive); for `Cc1oc2nc(SCC(=O)NCc3cccnc3)nc(N)c2c1C` it is 7.93% (inactive); for `CCOC(=O)N1CCN(Cc2nc(N)nc(Nc3ccc(C)cc3)n2)CC1` it is 17% (active).
Then `O=C(NCc1ccccc1)c1ccc(CNc2c(N3CCCC3)c(=O)c2=O)cc1`, with -2.33% (inactive); and `COc1ccc(-c2c(C)nn3c(N4CCC(C(=O)N5CCCCC5)CC4)cc(C)nc23)cc1OC`, with -3.53% (inactive).
Consider `O=C(NCC1CCCO1)c1ccccc1-c1nc(-c2ccccc2Cl)no1` (stereo unspecified), for which the inhibition was 8.29% (inactive).
In the case of `Cc1ccccc1N(C(=O)Cc1cccs1)C(C(=O)NC1CCCCC1)c1cn(C)nc1C` (stereo unspecified), the inhibition is -5.36% (inactive).
On to `Cc1cc2nc3c(=O)[nH]c(=O)nc-3n(C[C@H](O)[C@H](O)[C@H](O)CO)c2cc1C`, for which the inhibition is 16.3% (active).
Then `COc1cc2c(cc1OC)C(C(=O)Nc1cc(C)c(OC)c(C)c1)CC(=O)N2` (stereo unspecified), with 10.8% (inactive); and `O=C1CCc2cc(S(=O)(=O)N3CCC(C(=O)NCc4ccccc4Cl)CC3)ccc2N1`, with -0.95% (inactive).
Then `COc1ccccc1N(CCOc1ccccc1)S(=O)(=O)c1ccccc1`, with 5.19% (inactive); and `CCCNC(=O)c1cc(C2CCCN(C(=O)c3ccc4c(c3)CCO4)C2)on1` (stereo unspecified), with 2.19% (inactive); and `Cn1ccc(=Nc2ccc(NC(=O)c3ccc(N=c4ccn(C)c5ccc([N+](=O)[O-])cc45)cc3)cc2)cc1`, with -6.27% (inactive).
The figure for `C[C@H]([C@@H](O)[C@@H](O)[C@@H](C)C(C)(C)C)[C@H]1CC[C@H]2C3CC[C@H]4C[C@H](OS(=O)(=O)O)[C@@H](OS(=O)(=O)O)C[C@]4(C)[C@H]3CC[C@]12C` (stereo partly specified) is 3.35% (inactive); for `COc1cc(NC(=S)NNC(=O)CC(C)C)c(OC)cc1Cl` it is 9.57% (inactive); for `COc1cccc(NC(=O)C2(C)CCN2Cc2ccccc2Cl)c1` (stereo unspecified) it is 0.5% (inactive).
With `CN1CCN(C(=O)c2ccc(-c3cc4nc(NCc5cccnc5)n(C)c(=O)c4s3)cc2)CC1`, the inhibition was -11.9% (inactive).
Then `O=C(CN1CCc2ccccc2C1)Nc1cccc(S(=O)(=O)N2CCOCC2)c1`, with 4.91% (inactive); and `CCn1nnc2cc(C(=O)Nc3ccc(C(=O)OC(C)C)cc3)ccc21`, with -3.39% (inactive).
Then `NS(=O)(=O)c1ccc(CNC(=O)c2ccc(Cl)cc2[N+](=O)[O-])cc1`, with 9.9% (inactive); and `CC(=O)Nc1ccc(OCCC[n+]2cccc(C(=O)[O-])c2)cc1`, with -1.3% (inactive); and `O=C(Nc1cccc(-c2nc3ccccc3[nH]2)c1)c1ccc(C(=O)Nc2cccc(-c3nc4ccccc4[nH]3)c2)cc1`, with 19.9% (active).
The figure for `COC(=O)C1=C(C)N(c2ccc(C)cc2)/C(=C/c2ccc(O)cc2)C1=O` is 1.49% (inactive); for `CCOCCCNC(=O)c1c[nH]c2cc(C)ccc2c1=O` it is -0.35% (inactive); for `Cc1oc2nc(SCC(=O)Nc3ccc(S(N)(=O)=O)cc3)nc(NC(=O)c3ccccc3)c2c1C` it is 24.4% (active).
`O=C(NCc1nnc(SCC(=O)N2CCCCCC2)o1)c1ccc(F)cc1`: the inhibition was 4% (inactive).
The figure for `COc1ccc(-n2cnnc2SCC(=O)Nc2cccc(S(N)(=O)=O)c2)cc1` is 11.3% (inactive); for `N#Cc1ccc(COC(=O)Cn2nnc(-c3ccccc3)n2)cc1` it is 0.38% (inactive).
As for `CCOC(=O)N1CCN(S(=O)(=O)c2ccc(-n3cnnn3)cc2)CC1`, the inhibition was 7.12% (inactive).
Then `C=C(C)CSc1nnc(-c2ccc(C)cc2)n1N`, with 2.43% (inactive).
Then `Cc1ccc(NC(=O)Cn2sc3ccccc3c2=O)cc1`, with 1.72% (inactive).
The figure for `COc1cc(OC)cc(-c2c(-c3cccs3)c3cc(-c4ccc(OC)cc4F)ccc3n2C)c1` is 8.62% (inactive).
For `COc1ccc(CCNC(=O)C(=O)NCC2CCCN2S(=O)(=O)c2cccs2)cc1OC` (stereo unspecified), the inhibition was -8.21% (inactive).
The figure for `CCN(CC)C(=O)CC[C@@H]1CC[C@]2(CCCN(S(=O)(=O)C3CCCCC3)C2)O1` is -5.4% (inactive); for `O=c1[nH]n(-c2ccc([N+](=O)[O-])cc2)c(=O)c2ccccc12` it is 27.3% (active).
Then `Oc1c(Cl)cc(Cl)c(Cl)c1Cc1c(O)c(Cl)cc(Cl)c1Cl`, with -7.14% (inactive).
With `CC(C)CSc1nnc(-c2cccnc2)n1Cc1ccccc1`, the inhibition is -2.2% (inactive).
On to `COC(=O)C1=C(C)NC(=S)NC1c1ccc(OC)cc1` (stereo unspecified), for which the inhibition is 0.81% (inactive).
The figure for `CC1CN(S(=O)(=O)c2cccc(C(F)(F)F)c2)CN1C(=O)N1CCOCC1` (stereo unspecified) is -4.35% (inactive); for `Cc1noc(C)c1CSCC(=O)Nc1ccc(Br)cc1Cl` it is -5.8% (inactive).
Then `CCCC1(C(=O)OCC)NC(c2ccc(N(C)C)cc2)C2C(=O)N(c3ccc4c(c3)OCCO4)C(=O)C21` (stereo unspecified), with -9.09% (inactive); and `COCC(C)n1c(C)cc(C(=O)COc2ccc(C)nc2[N+](=O)[O-])c1C` (stereo unspecified), with 2.28% (inactive).
The figure for `CCCCNC(=O)OC1CC2CC1[C@H]1CCCCN1C2=O` (stereo partly specified) is -8.63% (inactive).
For `CCc1ccccc1NC(=S)Nc1cc(OC)c(NC(=O)C(C)C)cc1OC`, the inhibition is 52.5% (active).
On to `COCCn1c(SCC(=O)Nc2ccc3c(c2)CCC3)nc2ccccc2c1=O`, for which the inhibition is -3.38% (inactive).
The figure for `Cc1noc(C)c1-c1nc(CSc2ccc(Cl)cc2)no1` is -2.98% (inactive); for `O=C(NC1CCc2ccccc21)C12CN(Cc3ccccc3)CC1C(c1cccc([N+](=O)[O-])c1)=NO2` (stereo unspecified) it is 1.76% (inactive); for `CONc1nc2nonc2nc1NOC` it is 15.3% (active).
Then `Cc1cc2cc(CNC(=O)c3cccs3)ccc2[nH]1`, with -2.34% (inactive); and `CC1(C)C(C=C(Cl)Cl)C1C(=O)NC(O)C(=O)c1ccccc1` (stereo unspecified), with 14.5% (inactive).
Then `O=C(c1c(F)cccc1F)N1CCN(c2ncc(Br)cn2)CC1`, with -1.65% (inactive); and `CCC1C(=O)NCCN1C(=O)c1ccc2nc(Cc3ccc(OC)cc3)oc2c1` (stereo unspecified), with 15.8% (active); and `Cc1ccc(Nc2nc(CSc3nnc(-c4ccncc4)n3-c3ccccc3C)cs2)cc1`, with -3.59% (inactive).
Regarding `C[C@@H](C(=O)N1CCNCC1)n1cc(CCC(=O)O)nn1`, the inhibition was -0.49% (inactive).
For `N#CC1=C(N)Oc2c(sc3ccccc23)C1c1ccco1` (stereo unspecified), the inhibition is 3.91% (inactive).
The figure for `O=C(NCc1ccccc1Cl)C1CCN(c2ncnc3c2nc2n3CCCCC2)CC1` is -4.73% (inactive); for `O=C(Nc1nsc(-c2ccccc2)n1)c1ccncc1` it is 1.55% (inactive); for `Cc1cc(-c2nnc(SCC(=O)Nc3ccc(S(N)(=O)=O)cc3)n2N)n[nH]1` it is -3.55% (inactive).
Then `Cc1ccc(CNC(=O)Cc2cn(C)c3ccccc23)cc1`, with -3.12% (inactive); and `O=C(Nc1ccc(N2CCOCC2)cc1)c1cccc2c(-c3ccc(F)c(F)c3)coc12`, with -1.54% (inactive); and `Cn1cc(-c2ccccc2)cc(C#N)c1=O`, with -5.81% (inactive).
The figure for `CCc1cc(-c2nnc(SCC(=O)NC3CC3)n2C)cs1` is 18.6% (active); for `O=C(CSc1n[nH]c(-c2cccnc2)n1)Nc1ccnc2ccccc12` it is -0.07% (inactive); for `CCn1ccnc1CN(C)C(=O)c1ccc2nc(Cc3ccc(OC)cc3)oc2c1` it is -4.19% (inactive).
`CN(C)c1cccc(NC(=O)c2ccc(-c3ccc(F)c(F)c3)c3ccoc23)c1`: the inhibition was -0.65% (inactive).
Then `CCOC(=O)C(C)Oc1cccc2c(=O)n(CC(=O)N3CCc4ccccc43)ccc12` (stereo unspecified), with -1.79% (inactive).
Then `O=C(c1ccc2c(c1)N(Cc1ccc(F)cc1)C(=O)CS2)N1CCOCC1`, with -0.8% (inactive).
The figure for `Cc1ccc(NC(=O)C(C)Sc2nnc(C3CC3)n2C2CC2)cc1S(=O)(=O)N1CCOCC1` (stereo unspecified) is -3.46% (inactive); for `Cc1cc(NC(=O)CCC(=O)N(Cc2ccccc2)C(C(=O)NC2CCCC2)c2ccc(C)o2)no1` (stereo unspecified) it is -2.98% (inactive).
For the molecule `CSc1ccccc1NC(=O)c1cnc2sc(C)cn2c1=O`, the inhibition was 7.27% (inactive).
`COc1ccc([C@H]2OC(=O)C[C@H]2C(=O)N2CCN(c3ccccc3F)CC2)cc1OC`: the inhibition was -0.84% (inactive).
The figure for `C/C(N)=C(/C#N)C(=O)COC(=O)CNS(=O)(=O)c1ccc(C)cc1` is 4.06% (inactive); for `COc1cc(NC(=O)c2ccc(CNc3c(N4CCCC4)c(=O)c3=O)cc2)cc(OC)c1OC` it is 17.7% (active); for `CC(=O)n1cc([C@@H]2C=C(C(=O)N3CCN(Cc4ccc5c(c4)OCO5)CC3)O[C@H](OCc3ccc(CO)cc3)C2)c2ccccc21` it is 3.52% (inactive).
For `COC(=O)C1CN(Cc2cn(Cc3ccc(F)cc3)nn2)CCS(=O)(=O)N1Cc1ccc(Cl)cc1` (stereo unspecified), the inhibition was 10.6% (inactive).
The figure for `CC(=O)N1CCCN(C2=Nc3ccccc3Sc3ccccc32)CC1` is -3.1% (inactive); for `O=C(CSCc1ccc([N+](=O)[O-])cc1)NCCSCc1ccccc1` it is 2.74% (inactive).
Then `COc1ccc(CC(=O)Nc2c3c(nn2-c2cccc(Cl)c2)CS(=O)C3)cc1` (stereo unspecified), with -10.3% (inactive).
Then `COc1ccc(S(=O)(=O)N(CCCN2CCCC2=O)Cc2cc3c(C)ccc(C)c3[nH]c2=O)cc1`, with -7.91% (inactive).

Usually inhibition stands for the relative decrease from the control value, in per cent.
